# According to PubChem BioAssay (NCATS):
# Records with an inconclusive call do not appear. Values without a mark were called inactive. The source made the active and inactive calls. Calls come from the whole dose curve; as a rule, active = well fitted inhibition curve with a large enough effect; inconclusive = small, poorly fitted or top-dose-only effect; inactive = flat fitted curve, though single readings scatter.
# Tested on: NIH3T3
# Assay: Cytotoxic Profiling of Annotated Libraries Using Quantitative High-Throughput Screening (AID 1296008); note: nearly all actives have a fitted effect of over 60% in size
# Details: Five cell lines viability, CellTiter-Glo ATP luminescence, 48-72 h; max response: active compounds read low
# Outline: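 Cytotoxicity was measured as CellTiter-Glo ATP luminescence, read after 10 min at room temperature. Compound treatment of the cells lasted 48 or 72 hr at 37 degrees Celsius in a qHTS format.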
# % is set by controls: 0 for no effect and ±100 for the full control effect; potency is the fitted concentration of half-maximal effect.
SMILES,max response,Potency
O=C(/C=C/c1ccc(O)cc1)N[C@@H](Cc1ccc(O)cc1)C(=O)O,1.16%,–
C/C(=C\CC[C@@H](C)[C@H]1CC(O)[C@@]2(C)C3CC[C@H]4C(C)(C)[C@@H](OC5OCC(O)C(O)C5OC5OC(CO)C(O)C(O)C5O)CC[C@@]45C[C@@]35CC(O)[C@]12C)C(=O)O (stereo partly specified),-27.1%,–
CCOC(=O)C(CCc1ccccc1)NC(C)C(=O)N1C(=O)N(C)CC1C(=O)O (stereo unspecified),1.45%,–
C[C@@H](O)[C@H](NC(=O)c1ccc(C#Cc2ccc(CN3CCOCC3)cc2)cc1)C(=O)NO,3.18%,–
CS(=O)(=O)N1CCC(NC(=O)c2[nH]ncc2NC(=O)c2c(Cl)cccc2Cl)CC1,–,2590 nM (active)
CC1(C)CC[C@]2(C(=O)OC3OC(CO)C(O)C(O)C3O)CC[C@]3(C)C(=CCC4[C@@]5(C)CC[C@H](OC6OC(C(=O)O)C(O)C(OC7OC(CO)C(O)C(O)C7O)C6O)C(C)(C)C5CC[C@]43C)C2C1 (stereo partly specified),0.867%,–
CC[C@@H](O)C[C@@H]1C(C)=C[C@@H]2CCCC[C@@H]2[C@@]1(C)C(=O)O,-7.4%,–
CC(=O)OC12COC1CC(O)C1(C)C(=O)C(O)C3=C(C)C(OC(=O)C(O)C(NC(=O)OC(C)(C)C)c4ccccc4)CC(O)(C(OC(=O)c4ccccc4)C21)C3(C)C (stereo unspecified),–,16.4 nM (active)
C[C@@H]1CC[C@]2(C(=O)O)CC[C@]3(C)C(=CCC4[C@@]5(C)C[C@@H](O)[C@H](O)[C@@](C)(CO)C5CC[C@]43C)C2[C@]1(C)O (stereo partly specified),-6.81%,–
CN(C)C/C=C/C(=O)Nc1cccc(C(=O)Nc2cccc(Nc3ncc(Cl)c(-c4c[nH]c5ccccc45)n3)c2)c1,–,4110 nM (active)
COC(=O)C1=C2Nc3ccccc3C23CCN2CCCC(C(C)O)(C1)C23 (stereo unspecified),1.02%,–
